# Test results from ChEMBL document CHEMBL5724796, “Tm Shift (DSF) assay results for EUbOPEN Chemogenomics Library” (2024).
# Non-standard residues stand in square brackets, D forms with d. Residues, ends and D or L forms follow the SMILES beside them. *: point of attachment. Nle = CCCC[C@H](N)C(=O)O; Cbz = O=C(OCc1ccccc1)*; CH2F = FC*
# Target: Mitogen-activated protein kinase 1 (Homo sapiens) (UniProt P28482)
# Details: Compound concentration 20.0 uM
# Chain of Mitogen-activated protein kinase 1 (Homo sapiens) (P28482 whole entry): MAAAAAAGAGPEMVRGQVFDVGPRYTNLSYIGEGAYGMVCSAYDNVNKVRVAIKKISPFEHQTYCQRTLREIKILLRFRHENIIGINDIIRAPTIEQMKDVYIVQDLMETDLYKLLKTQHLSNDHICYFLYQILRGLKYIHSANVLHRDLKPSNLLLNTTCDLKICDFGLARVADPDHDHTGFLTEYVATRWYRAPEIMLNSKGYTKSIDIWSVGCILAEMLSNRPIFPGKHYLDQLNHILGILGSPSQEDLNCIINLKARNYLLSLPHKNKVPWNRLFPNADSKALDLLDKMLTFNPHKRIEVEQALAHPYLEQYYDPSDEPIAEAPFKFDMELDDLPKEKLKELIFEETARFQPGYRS
row,Structure (SMILES),ΔTm [°C]
1,Cc1noc(C)c1-c1cc(Cl)c(Nc2ccccc2C(=O)O)c(Cl)c1,0.1
2,Cc1ncccc1-c1cnc(NCc2c(F)ccc3c2CCO3)n2cnnc12,0.37
3,Fc1ccc(CNc2ncnc3ccc(F)cc23)cc1,0.19
4,CCCC[C@@H](C=O)NC(=O)[C@H](CC(C)C)NC(=O)[C@H](CC(C)C)NC(C)=O (Ac-Leu-Leu-[Nle]-aldehyde),0.06
5,Nc1ncnc2nc(-c3ccc(N4CCOCC4)nc3)cc(-c3cccc(Br)c3)c12,-0.25
6,COC(=O)CC[C@H](NC(=O)[C@H](Cc1c[nH]c2ccccc12)NC(=O)OCc1ccccc1)C(=O)N[C@@H](Cc1cnc[nH]1)C(=O)N[C@@H](CC(=O)OC)C(=O)CF (Cbz-WE(OMe)HD(OMe)-CH2F),-0.1
7,Cc1ccc(F)c2cc(C(=O)N[C@@H]3CCC[C@H](N4CC[C@H](N(C)S(C)(=O)=O)C4)C3)[nH]c12,-0.53
8,NC(=O)c1cnc(N[C@@H]2CCCC[C@@H]2N)nc1Nc1cccc(-n2nccn2)c1,4.33
9,CN(CCCCCCNc1ccnc2cc(Cl)ccc12)CCCCCCNc1ccnc2cc(Cl)ccc12,-0.51
10,CCCOc1ccc(NC(=O)CN2CCN(C)CC2)cc1-c1nc(CC)c(CC)c(=O)[nH]1,0.66
11,COc1cc(C(C)C)c2c(c1)S(=O)(=O)N(COc1cc(=O)n3cccc(OCCN4CCCCC4)c3n1)C2=O,-0.23
12,O=C(CCl)Nc1ccc(S(=O)(=O)c2ccc(NC(=O)CCl)cc2)cc1,-1.61
13,CCn1c(=O)c(C)cn(Cc2nnc(-c3ccc(F)c(O)c3F)s2)c1=O,-0.2
14,Cc1ncsc1-c1ccc([C@H](C)NC(=O)[C@@H]2C[C@@H](O)CN2C(=O)[C@@H](NC(=O)COCCCOCCNC(=O)C[C@@H]2N=C(c3ccc(Cl)cc3)c3c(sc(C)c3C)-n3c(C)nnc32)C(C)(C)C)cc1,0
15,COc1cc2c(cc1OC)[C@H]1C[C@@H](OC(=O)[C@@H](N)C(C)C)[C@H](CC(C)C)CN1CC2,0.3
16,CC(=O)OCCN1C(=O)c2c(C)nc3ccc(S(=O)(=O)N4CCOCC4)cc3c2C1=O,-0.31
17,COc1cc(-c2cn(C)c(=O)c3cnccc23)cc(OC)c1CN(C)C,0.18
18,COc1cc(Nc2ncc(F)c(Nc3ccc4c(n3)N(COP(=O)(O)O)C(=O)C(C)(C)O4)n2)cc(OC)c1OC,-0.75
19,O=C(NO)C(c1ccc(-c2ncc(C(F)(F)F)cn2)cc1)c1ccccc1F (stereo not given),0.1
20,Cc1ccsc1C(=CCCN1CCC[C@@H](C(=O)O)C1)c1sccc1C,0.16

row,Structure (SMILES),ΔTm [°C]
1,NC(=O)c1cccc(NC(=O)CCC(=O)NCCc2cn(CCNS(=O)(=O)c3cccc(C(=O)O)c3)nn2)c1,-1.68
2,CC(C)c1ccc(C(=O)N=C(N)N)cc1S(C)(=O)=O,0.04
3,CCc1oc2ccccc2c1C(=O)c1cc(Br)c(O)c(Br)c1,-2.33
4,Cc1sc(C(=O)c2cncnc2N[C@@H]2C[C@H](COS(N)(=O)=O)[C@@H](O)C2)cc1[C@@H]1NCCc2ccc(Cl)cc21,0.53
5,Nc1c[nH]c(=O)c2cc(-c3ccccc3)sc12,0.57
6,O=C(O)CCNc1cc(N2CCc3ccccc3CC2)nc(-c2cccnc2)n1,-0.29
7,CC1(C)CC[C@]2(C(=O)O)CC[C@]3(C)C(=CC[C@@H]4[C@@]5(C)C=C(O)C(=O)C(C)(C)[C@@H]5CC[C@]43C)[C@@H]2C1,-3.78
8,Cn1ncc2c(-c3c(-c4ccc(F)cn4)nn4c3COC(C)(C)C4)ccnc21,0.32
9,Cc1[nH]c2c(N3CCCCC3)c(-c3ccccc3)nn2c(=O)c1-c1ccc(O)cc1,0.65
10,O=C1c2ccccc2C(=O)c2oc(-c3cccnc3)nc21,0.32
11,Cn1c(NCCN(CCO)CCCc2ccc([N+](=O)[O-])cc2)cc(=O)n(C)c1=O,0.09
12,CC(C)[C@H](NC(=O)OCc1ccccc1)C(=O)NC(CC(=O)O)C(=O)CF (stereo not given in full),-0.08
13,CN(C)CCCNC(=O)c1ccc(-c2cc(O)c3ncccc3c2)cc1,0.28
14,O=C(c1cc(Cc2n[nH]c(=O)c3ccccc23)ccc1F)N1CC(CNC2CC2)C1,0.06
15,C[C@@H]1O[C@@H](CC(=O)O)CC2=C1C(=O)c1c(O)cccc1C2=O,-0.24
16,Cc1ncsc1-c1ccc([C@H](C)NC(=O)[C@@H]2C[C@@H](O)CN2C(=O)[C@@H](NC(=O)CNC(=O)c2ccc(F)c(-c3ccc(N4C[C@@H](C)N(C)[C@@H](C)C4)c(NC(=O)c4c[nH]c(=O)cc4C(F)(F)F)c3)c2)C(C)(C)C)cc1,-15.7
17,C[C@@H]1OC(=O)NN=C1c1ccc(-c2ccc(F)cc2)c(C(F)(F)F)c1,-0.02
18,N#C[C@@H]1CCCN1C(=O)CNC(=O)c1ccnc2ccc(OCCCN3CCN(C(=O)CN4CCN(CC(=O)O)CCN(CC(=O)O)CCN(CC(=O)O)CC4)CC3)cc12,0.66
19,O=C1C(=O)N(Cc2ccccc2)c2ccc(S(=O)(=O)N3CCC[C@H]3COc3ccc(C(F)(F)F)cc3)cc21,-0.63
20,CCCCN(Cc1ccc(C(=O)NO)cc1)C(=O)Nc1ccccc1,0.25
